Test results reported in PubChem BioAssay.
Where “and” joins values, the source holds several entries; their conditions need not be identical. Equal entries are not always repeated. Calls of active or inactive are those of the source.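 How the source made its calls, unless noted: active means inhibition at or above 50% relative to wild type and mutant plate controls; inactive means inhibition below 50%.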

Assays:
[1] = inhibitors of TNFa-induced NFkB p65 translocation, primary screen, imaging, HUVEC, MLSMR starter and 10KST1 sets (AID 438;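 active means inhibition above 20% together with a positive visual image hit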;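 further: compound added about 3h40 before a 20 min TNFalpha stimulation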;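 on inhibition: signal is the nuclear over cytoplasmic p65 intensity ratio per well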); details: HUVEC TNFa-induced p65 nuclear translocation; cell count: measured here: nuclei count (cytotoxicity indicator), at 2.08 µM; inhibition: at 2 µM, stronger effect = higher value, 0% TNFa-plus-vehicle, 100% no-TNFa wells
[2] = reduction of polyQ htt aggregates in cells – imaging, exon1htt(103Q)mCFP cells, high-content imaging, primary screen (AID 483;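 active means visual image review flags a hit and inhibition of aggregation exceeds 20%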;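 further: compound exposure lasted 3 days before fixation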;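 on nuclei count: percent of the per-plate median nuclei count of sample wells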); details: exon1htt(103Q)mCFP cell line, aggregate imaging, at 2 µM; inhibition of aggregation: stronger effect = higher value; nuclei count: measured here: cell count, toxicity
[3] = endothelial E-selectin expression blockers – imaging, HUVEC, immunofluorescence, MLSMR starter and 10KST1 sets, primary screen (AID 487;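 active means visually confirmed hit in the image check and inhibition above 20%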;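 on inhibition: signal is fraction of cell area covered by stained E-selectin grains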;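 on nuclei count: 100% = median nuclei count of all wells on the same plate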); details: HUVEC TNFalpha-induced E-selectin immunofluorescence imaging, at 2 µM; inhibition: stronger effect = higher value; nuclei count: measured here: cell number, toxicity
[4] = Primary imaging screen for DUSP6 inhibitors that restore phospho-Erk in transfected HeLa cells, chemical complementation (AID 609;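 active means compounds giving at least 50% inhibition in the cell-based MKP-3 phosphatase rescue imaging test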;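 on inhibition: phospho-Erk level distribution per well compared with pooled transfected vehicle control wells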); details: HeLa MKP-3 transfected, phospho-Erk imaging KS statistic, at 10 µM, cells stimulated with TPA for 15 min
[5] = molecular target: Dual specificity protein phosphatase 6 (Homo sapiens) (UniProt Q16828); test: as above; details: HeLa MKP-3 transfected, phospho-Erk imaging KS statistic; at 10 µM; stronger effect = higher value; cells stimulated with TPA for 15 min
[6] = molecular target: Voltage-gated potassium channel subunit beta-2 (Rattus norvegicus) (UniProt P62483); test: inhibitors of rat Kvbeta2 reductase activity – biochemical, NADPH fluorescence, primary screen (AID 622;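 active means fluorescence slope higher than the sample average by over 3 SD, cut at about -0.22 in these data, passing the limit was not always enough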;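 further: slope of raw intensity against log time taken from 70 to 1610 s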); details: recombinant KvBeta, 4-cyanobenzaldehyde reduction, at 10 µM, stronger effect = higher value
[7] = molecular target: Voltage-gated potassium channel subunit beta-2 (Rattus norvegicus) (UniProt P62483); test: enhancers of rat Kvbeta2 NADPH turnover – biochemical, NADPH fluorescence, primary screen (AID 623;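 active means NADPH fluorescence slope more negative than the mean of all samples by about 3 SD, 99.7% confidence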;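 further: fluorescence intensity change per second fitted from 20 to 320 s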); details: Recombinant KvBeta, NADPH fluorescence decrease slope, 10 min; at 10 µM; stronger effect = lower value
[8] = molecular target: Alpha-2C adrenergic receptor (Homo sapiens) (UniProt P18825); test: compounds altering alpha2C-coupled GIRK flux – cell-based, HEK293 alpha2C/GIRK1/2, thallium flux, primary screen (AID 624;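 active means fluorescence slope after compound addition differing from the mean of all screened samples at 99.7% confidence, in either direction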;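 further: slope of fluorescence ratio to pre-addition baseline per second over 15 to 24 s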); details: thallium flux BTC fluorescence, at 10 µM, actives lie on both sides
[9] = inhibitors of larval lipid processing in zebrafish, primary screen, whole organism, PED6 fluorescence, gall bladder and intestine (AID 686;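 active means a full or partial loss of lipid-probe fluorescence in the fish gall bladder, intestine or both, judged by eye; inactive means no fluorescence loss, or compound toxic to the fish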;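 further: larvae 5 to 7 days old with five fish per well; signal comes from phospholipase A2 cleavage of quenched PED6 carried via bile; overnight exposure to compound and PED6 before scoring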); details: Zebrafish larvae PED6 lipid processing, fluorescence scoring; screened at 20 µM (by protocol)
[10] = loss of swimming-algae plug formation – whole organism, Chlamydomonas reinhardtii, WT vs cilia-less mutant, absorbance, 96-well, primary screen (AID 463189); details: Chlamydomonas reinhardtii gravitaxis, OD600 absorbance, 2 days; at 10 µM; stronger effect = higher value;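 further: 0% = wild type cc124 cells in DMSO and 100% = ciliumless bld1 mutant cells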
[11] = blockers of RIG-like receptor reporter activation – cell-based, Sendai virus stimulus, luciferase, 10K MLSCN set, TLR/RLR signaling modifier project, primary screen (AID 602276;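 active means inhibition at or above 50% at 10 µM; inactive means inhibition below 50%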;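 further: firefly luciferase from ISG56 promoter only with Renilla not read in this screen; 0% = Sendai virus plus DMSO and 100% = medium plus DMSO without virus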); details: HEK293 RL24 IRF3 luciferase reporter, at 10 µM, stronger effect = higher value
[12] = TLR3 IRF3 reporter activation blockers – cell-based, poly I:C stimulus, luciferase, 10K MLSCN set, primary screen (AID 602277;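 active means inhibition of the reporter signal at or above 50%; inactive means inhibition below 50%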); details: HEK293-TLR3 RL24 IRF3 luciferase reporter, at 10 µM, stronger effect = higher value
[13] = measured here: cell density z-score
[14] = measured here: nuclear c-Myc green intensity z-score
[15] = measured here: nuclear pErk red intensity z-score, stronger effect = higher value

Sequence of Alpha-2C adrenergic receptor (Homo sapiens) (P18825 whole entry, looked up): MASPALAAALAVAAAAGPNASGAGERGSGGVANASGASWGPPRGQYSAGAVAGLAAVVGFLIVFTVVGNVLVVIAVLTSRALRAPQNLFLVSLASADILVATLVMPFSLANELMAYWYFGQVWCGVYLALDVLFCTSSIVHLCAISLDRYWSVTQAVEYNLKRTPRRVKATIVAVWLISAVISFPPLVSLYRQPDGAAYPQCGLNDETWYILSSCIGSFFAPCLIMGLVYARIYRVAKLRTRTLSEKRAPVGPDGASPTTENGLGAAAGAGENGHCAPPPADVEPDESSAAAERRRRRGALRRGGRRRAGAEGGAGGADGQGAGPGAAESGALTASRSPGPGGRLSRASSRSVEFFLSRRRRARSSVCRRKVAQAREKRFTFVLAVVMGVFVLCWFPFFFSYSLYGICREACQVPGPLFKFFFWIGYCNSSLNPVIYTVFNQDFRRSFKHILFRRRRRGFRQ
Sequence of Voltage-gated potassium channel subunit beta-2 (Rattus norvegicus) (P62483 whole entry, looked up): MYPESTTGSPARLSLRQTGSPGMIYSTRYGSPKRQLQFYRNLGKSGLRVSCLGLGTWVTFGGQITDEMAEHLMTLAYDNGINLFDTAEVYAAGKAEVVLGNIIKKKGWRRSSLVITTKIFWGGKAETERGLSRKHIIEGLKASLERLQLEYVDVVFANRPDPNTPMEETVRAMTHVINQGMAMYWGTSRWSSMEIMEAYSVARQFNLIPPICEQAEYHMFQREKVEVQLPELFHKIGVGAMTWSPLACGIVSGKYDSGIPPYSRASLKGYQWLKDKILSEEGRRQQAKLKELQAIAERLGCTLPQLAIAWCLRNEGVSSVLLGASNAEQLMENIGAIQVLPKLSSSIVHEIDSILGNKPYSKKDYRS
Sequence of Dual specificity protein phosphatase 6 (Homo sapiens) (Q16828 whole entry, looked up): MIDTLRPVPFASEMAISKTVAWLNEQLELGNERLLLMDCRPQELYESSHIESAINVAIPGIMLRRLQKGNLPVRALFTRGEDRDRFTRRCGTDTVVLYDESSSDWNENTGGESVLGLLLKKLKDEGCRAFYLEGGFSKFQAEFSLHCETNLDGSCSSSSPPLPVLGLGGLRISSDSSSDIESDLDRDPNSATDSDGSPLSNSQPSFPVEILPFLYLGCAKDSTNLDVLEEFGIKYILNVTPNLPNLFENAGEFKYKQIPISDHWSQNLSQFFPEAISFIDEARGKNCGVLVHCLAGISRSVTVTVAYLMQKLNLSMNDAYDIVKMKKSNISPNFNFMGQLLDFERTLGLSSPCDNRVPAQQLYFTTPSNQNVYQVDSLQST

SMILES	cell count [1]	inhibition [1]	inhibition of aggregation [2]	nuclei count [2]	inhibition [3]	nuclei count [3]	z-score [4, 13]	z-score [4, 14]	z-score [4, 15]	inhibition [5]	fluorescence slope [6]	NADPH fluorescence slope [7]	slope [8]	outcome [9]	inhibition [10]	inhibition [11]	inhibition [12]
CCCCOc1ccc(-c2nnc(N)s2)cc1	634	-17.7% (inactive)	-7.4% (inactive)	104%	-23.7% (inactive)	146%	-0.283	0.709	0.136	-15% (inactive)	-0.405 (inactive)	-6.4e-05 (inactive)	0.00759 (inactive)	inactive	2.26% (inactive)	-42.6% (inactive)	-89.4% (inactive)
Cc1c(/C(O)=C2/C(=O)C(=O)N(CCN3CCOCC3)C2c2cccnc2)cnn1-c1ccccc1 (configuration not stated)	509	4.8% (inactive)	1.3% (inactive)	102%	-26.8% (inactive)	107%	0.15	-0.278	-0.0426	1.6e-07% (inactive)	-0.602 (inactive)	-1.5e-05 (inactive)	0.00432 (inactive)	inactive	23.9% (inactive)	-12% (inactive)	-9.27% (inactive)
CC(=O)[C@H]1CC[C@H]2[C@@H]3CCC4=CC(=O)CC[C@]4(C)[C@H]3[C@H](O)C[C@]12C	603	-11.5% (inactive)	8.3% (inactive)	112%	-156% (inactive)	135%	1.17	0.758	-0.978	7.39% (inactive)	-0.485 (inactive)	4.5e-06 (inactive)	0.00386 (inactive)	inactive	-5.96% (inactive)	-13.1% (inactive)	-16.3% (inactive)
CCOC(=O)CSC1=C(C#N)C(c2ccc3c(c2)OCO3)CC(=O)N1 (configuration not stated)	562	-1.1% (inactive)	-16.1% (inactive)	82.2%	-43.4% (inactive)	80.7%	-0.992	0.745	0.964	3.66% (inactive)	-0.471 (inactive)	-0.000313 (inactive)	0.00534 (inactive)	inactive	14.3% (inactive)	36.8% (inactive)	34.7% (inactive)
Nc1cccc(C(=O)O)c1	563	3.8% (inactive)	28.2% (inactive)	59%	-31.1% (inactive)	97.4%	1.14	0.242	-0.0201	12.4% (inactive)	-0.462 (inactive)	-4.9e-05 (inactive)	0.00577 (inactive)	inactive	-1.48% (inactive)	9.57% (inactive)	34.4% (inactive)
Cc1ccc(/C(O)=C2/C(=O)C(=O)N(Cc3ccco3)C2c2cccs2)cc1 (configuration not stated)	592	-1.5% (inactive)	-9.7% (inactive)	111%	-40.6% (inactive)	136%	-0.164	0.546	1.58	-18.6% (inactive)	-0.497 (inactive)	-6.4e-05 (inactive)	0.00587 (inactive)	inactive	-4.07% (inactive)	-8% (inactive)	3.2% (inactive)
Cc1ccc(N(CC(O)CN2CCCC2)S(=O)(=O)c2ccc(C)cc2)cc1 (configuration not stated)	415	-5.4% (inactive)	8.3% (inactive)	97.4%	-210% (inactive)	148%	1.32	-1.19	-0.796	13.2% (inactive)	-0.388 (inactive)	-5e-05 (inactive)	0.00478 (inactive)	inactive	7.07% (inactive)	-14.3% (inactive)	-1.97% (inactive)
Cn1c(=O)n(CCC(=O)O)c2ccccc21	429	-3.4% (inactive)	7.9% (inactive)	96.9%	-65.4% (inactive)	159%	-0.862	-1.01	0.787	-9.7% (inactive)	-0.405 (inactive)	-5.3e-05 (inactive)	0.00491 (inactive)	inactive	1.78% (inactive)	16.2% (inactive)	22.9% (inactive)
COc1ccc(C2=Nn3c(nnc3-c3ccccc3)SC2)cc1OC	523	-5.5% (inactive)	-6.6% (inactive)	92.4%	-126% (inactive)	132%	-0.336	0.955	0.104	-11.5% (inactive)	-0.413 (inactive)	-0.000132 (inactive)	0.00597 (inactive)	inactive	2.7% (inactive)	25% (inactive)	40.2% (inactive)
C[N+](C)(C)CCOP(=O)([O-])OC[C@H](O)CO	713	-2.4% (inactive)	-22.9% (inactive)	105%	-60.7% (inactive)	109%	0.542	0.427	-0.871	15.3% (inactive)	-0.472 (inactive)	-5.7e-05 (inactive)	0.00513 (inactive)	inactive	27.2% (inactive)	-4.92% (inactive)	-2.18% (inactive)
CCCCOc1ccc(OCCCN2CCOCC2)cc1	589	6% (inactive)	7.5% (inactive)	94.3%	-52.4% (inactive)	117%	-0.745	-1.16	3.07	1.38% (inactive)	-0.49 (inactive)	-5.2e-05 (inactive)	0.00401 (inactive)	inactive	159% (active)	-7.75% (inactive)	-40.7% (inactive)
CC(C)(C)NCC(O)c1cc(O)cc(O)c1 (configuration not stated)	472	-2.4% (inactive)	21.1% (inactive)	89.3%	-7% (inactive)	88.9%	0.22	-3	-0.525	1.38% (inactive)	-0.472 (inactive)	-6.7e-05 (inactive)	0.00544 (inactive)	inactive	6.82% (inactive) and -7.52% (inactive)	7.09% (inactive)	35.9% (inactive)
NS(=O)(=O)c1cc2c(cc1C(F)(F)F)NC(Cc1ccccc1)NS2(=O)=O (configuration not stated)	519	-2.8% (inactive)	18.4% (inactive)	75.3%	-18.5% (inactive)	105%	-0.539	-0.574	0.0203	-0.493% (inactive)	-0.528 (inactive)	7.9e-07 (inactive)	0.00523 (inactive)	inactive	-16.5% (inactive)	9.6% (inactive)	2% (inactive)
COC(=O)CSc1nc(C)c(C(C)=O)cc1C#N	505	-8.8% (inactive)	5.5% (inactive)	86.1%	-16.5% (inactive)	136%	-0.468	-1.01	-0.0332	-8.95% (inactive)	-0.376 (inactive)	-3.7e-05 (inactive)	0.00524 (inactive)	inactive	13.8% (inactive)	3.96% (inactive)	-12.7% (inactive)
c1ccc(SCc2nc3ccccc3[nH]2)nc1	407	-12.9% (inactive)	-9.8% (inactive)	107%	-65.1% (inactive)	119%	0.727	0.54	-0.488	9.39% (inactive)	-0.624 (inactive)	-2.9e-05 (inactive)	0.00427 (inactive)	inactive; toxic	13.1% (inactive)	-49.8% (inactive)	-119% (inactive)
C[C@]12C[C@H](O)[C@H]3[C@@H](CCC4=CC(=O)CC[C@@]43C)[C@@H]1CC[C@@H]2C(=O)CO	627	-3.6% (inactive)	-21.5% (inactive)	101%	-37.7% (inactive)	102%	0.905	0.0812	-0.546	9.37% (inactive)	-0.526 (inactive)	-4.5e-06 (inactive)	0.00481 (inactive)	inactive	3.78% (inactive) and -16.2% (inactive)	5.57% (inactive)	32.8% (inactive)
C[C@]12CC[C@@H]3c4ccc(O)cc4CC[C@H]3[C@@H]1CC[C@@H]2OC(=O)CCC(=O)O	543	4.6% (inactive)	-1.9% (inactive)	91.7%	-5.8% (inactive)	111%	-0.479	-0.845	2.04	5.79% (inactive)	-0.519 (inactive)	-3.4e-05 (inactive)	0.0043 (inactive)	inactive	-7.26% (inactive)	15.4% (inactive)	24% (inactive)
COc1cc(-c2nn3c(-c4cccnc4)nnc3s2)cc(OC)c1OC	561	-0.7% (inactive)	-9.6% (inactive)	103%	-152% (inactive)	134%	0.586	-0.752	-1.22	15.5% (inactive)	-0.41 (inactive)	-0.000121 (inactive)	0.0074 (inactive)	inactive	18.4% (inactive)	12.1% (inactive)	8.92% (inactive)
CCN(CC)CCCC1(CN)OCCc2ccccc21 (configuration not stated)	475	-12.9% (inactive)	-31.3% (inactive)	86.5%	-55.8% (inactive)	104%	1.04	0.0892	-0.524	17% (inactive)	-0.378 (inactive)	-6.2e-06 (inactive)	0.00288 (inactive)	inactive	24.5% (inactive)	5.61% (inactive)	50.5% (active)
CCCN(CCC)S(=O)(=O)c1ccc(C(=O)O)cc1	623	-9.8% (inactive)	6.1% (inactive)	108%	-101% (inactive)	118%	0.315	0.261	0.309	-2.46% (inactive)	-0.448 (inactive)	3.2e-06 (inactive)	0.00488 (inactive)	inactive	-3.99% (inactive)	0.7% (inactive)	13.7% (inactive)
CCOC(=O)/C(C#N)=C1\Nc2ccccc2N=C1N(CC(C)C)CC(C)C	586	-7.3% (inactive)	-2.5% (inactive)	105%	-92.9% (inactive)	148%	-0.677	-0.872	-0.406	3.56% (inactive)	-0.524 (inactive)	-3.1e-05 (inactive)	0.00419 (inactive)	inactive	1.92% (inactive)	-5.84% (inactive)	-1.84% (inactive)
